# In PubChem BioAssay:
# Inconclusive results are not listed. Activity calls are given as the source filed them.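 The calls were made as follows, unless noted: active = aptamer binding inhibition above 30%, about 3 SD of noise from non-fluorescent compounds; inactive = inhibition at or below 30%.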
# What was measured:
# [1] = rapamycin-like changes in RPL19A-GFP expression – cell-based, S. cerevisiae, multiplex flow cytometry, primary screen (AID 1862; in the data active = percent of DMSO control GFP below about 86%;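 also: lower values mimic rapamycin by blocking the RPL19A rise seen in DMSO cells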); details: S. cerevisiae RPL19A-GFP strain, flow cytometry fluorescence, 3 h; at 10 µM; stronger effect = lower value
# [2] = TOR pathway GLN3 branch reporter MEP2-GFP changes – S. cerevisiae, multiplex flow cytometry, primary screen (AID 1867;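 active = GFP response, as percent of the DMSO control, above the screen-wide mean plus 3 SD, about 139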;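 also: median GFP channel fluorescence of barcode-gated MEP2-GFP cells measured by flow cytometry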); details: S. cerevisiae MEP2-GFP strain, 3 h, at 10 µM, stronger effect = higher value, 100% means same as DMSO wells
# [3] = TOR pathway RTG branch CIT2 reporter changes – S. cerevisiae, GFP fusion, multiplex flow cytometry, primary screen (AID 1870;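 active = percent response above a set limit, the screen-wide mean plus 3 SD, cut at about 130% in these data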;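 also: barcoded CIT2-GFP strain pooled with four other GFP strains with rapamycin as positive control; median GFP fluorescence per well over plate mean of DMSO wells so 100% = DMSO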); details: S. cerevisiae CIT2-GFP expression, 3 h, at 10 µM, stronger effect = higher value
# [4] = TOR pathway LAP4-GFP level changes – S. cerevisiae, multiplex flow cytometry, primary screen (AID 1873;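 active = GFP signal, as percent of the solvent control, above the screen mean plus 3 SD, about 149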); details: S. cerevisiae LAP4-GFP expression, 3 h, at 10 µM, stronger effect = higher value
# [5] = yeast AGP1-GFP level changes, GLN3 branch – cell-based, multiplex flow cytometry, S. cerevisiae, primary screen (AID 1887;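 active = GFP signal above the screen-wide mean plus 3 SD, that is over about 124.5% of the solvent control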;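 also: AGP1-GFP fusion strain of S. cerevisiae within a five-strain barcoded multiplex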); details: 3 h, at 10 µM, stronger effect = higher value
# [6] = hit retest on RPL19A-GFP reporter strain – cell-based, S. cerevisiae, flow cytometry, cherry picks, mother/daughter gates, confirmation (AID 2270;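 active = GFP response below 50% of the DMSO control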); details: 3 h, at 10 µM, stronger effect = lower value, 100 = same GFP as DMSO wells
# [7] = yeast TOR pathway reporter LAP4-GFP change – cell-based, cherry picks, flow cytometry, mother/daughter gates, confirmation (AID 2271;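 active = GFP response above 150% of the DMSO control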;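 also: ratio of sample to DMSO plate mean so 100% equals DMSO level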); details: S. cerevisiae LAP4-GFP strain, 3 h, at 10 µM, stronger effect = higher value, 100 means same as DMSO control
# [8] = TOR pathway reporter MEP2-GFP, retest of hits – S. cerevisiae, flow cytometry GFP, cherry picks, confirmation (AID 2272;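 active = GFP response above 150% of the DMSO control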;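 also: ratio of well signal to plate DMSO mean so 100% equals DMSO level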); details: S. cerevisiae MEP2-GFP strain, 3 h, at 10 µM, stronger effect = higher value
# [9] = TOR pathway CIT2 reporter hit retest – S. cerevisiae, GFP fusion, cherry picks, mother/daughter gates, confirmation (AID 2274;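 active = GFP response above 150% of the DMSO level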); details: S. cerevisiae CIT2-GFP strain, flow cytometry, 3 h, at 10 µM, stronger effect = higher value
# [10] = reduced mouse 2C T cell binding to pMHC/ICAM-1 vesicles – MLPCN validation set, flow cytometry, LFA-1/ICAM-1 modulator project, pilot screen (AID 2523;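 active = response below a set limit, under 55% cells CD8-positive and vesicle-bound, and CD8 cells' 90th-percentile brightness under 279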;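 as to vesicle binding response: mean PE anti-B7-1 fluorescence of CD8+ cells relative to row control; 100% = QL9-loaded vesicles with DMSO vehicle in the same plate row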); details: 2C mouse CD8+ T cells, at 7 µM, stronger effect = lower value; double positive events: measured here: CD8+/vesicle+ event percentage
# [11] = target: Integrin beta-1 (Homo sapiens) + Integrin alpha-4 (Homo sapiens) (UniProt P13612+P05556); test: alpha4beta1 integrin LIBS antibody binding reduction – U937 cells, HUTS-21 mAb, flow cytometry, validation set, VLA-4 allosteric modulator project, pilot screen (AID 2674;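 active = inhibition above 50%, about 3 SD of the validation set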;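 also: antibody binding induced by the VLA-4 ligand LDV present at three times its Kd; 0% = LDV ligand with antibody and no compound and 100% = antibody without LDV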); details: HUTS-21 LIBS mAb binding, at 6.7 µM, stronger effect = higher value, binding induced by LDV ligand
# [12] = calorie-restriction mimetic ROS inhibitors, yeast – validation compound set, pilot screen (AID 2706;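 active = superoxide response below 65% of plate, a cut near 3 SD across the whole screen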;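 also: yeast exposed to compound for one week at 30 degrees C before staining; 100% = mean of all compound wells on the same plate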); details: S. cerevisiae aging, superoxide DHE fluorescence; at 10 µM; stronger effect = lower value
# [13] = target: Beta-adrenergic receptor kinase 1 (Homo sapiens) (UniProt P25098); test: GRK2 binders displacing RNA aptamer, biochemical, validation, human GRK2, bead flow cytometry (AID 488806); details: bead-bound GRK2, FAM-aptamer displacement, at 10 µM, stronger effect = higher value
# [14] = target: Beta-2 adrenergic receptor (Homo sapiens) (UniProt P07550); test: agonist-induced loss of surface beta2AR – cell-based, FAP fluorogen, flow cytometry, validation set, pilot screen (AID 504459;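 active = percent response above 42, roughly 3 SD of non-fluorescent test compounds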;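 also: agonist-driven loss of surface beta2AR via internalization measured by FAP dye flow cytometry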); details: Am2.2-beta2AR cells, at 10 µM, stronger effect = higher value
# [15] = target: AP-2 complex subunit beta (Homo sapiens) (UniProt P63010); test: beta-arrestin/AP2 interaction blockers – biochemical, validation set, GST-AP2 beads, flow cytometry, pilot screen (AID 504541;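 active = inhibition above 54%, about 3 SD of non-fluorescent compounds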;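 also: AP2 carries R879A mutation and is captured from E. coli lysate; bead-bound FITC arrestin peptide fluorescence measuring arrestin peptide binding to AP2; 0% = DMSO wells and 100% = excess unlabeled arrestin peptide control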); details: FITC arrestin peptide, at 10 µM, stronger effect = higher value, AP2 beta2 appendage fragment, R879A mutant
# [16] = cytosolic pH regulators acting via V-ATPase – S. cerevisiae, pHLuorin, HTS validation (AID 504600; in the data active = response above about 15%;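 also: plate controls were DMSO for no effect and reference compound for full effect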); details: V-ATPase proton transport, at 10 µM, stronger effect = higher value
# [17] = tested on: anti-desmoglein-3 scFv antibody binding to human DSG3; test: blockers of pathogenic pemphigus antibody–desmoglein-3 binding – biochemical, validation compound set, bead-based, flow cytometry, pilot screen (AID 588368;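 active = binding below the plate cutoff, the plate median minus 3 SD, with a reading above zero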;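 also: signal is the median channel fluorescence of bead-bound GFP antibody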); details: Protein G beads, DSG3-Fc, scFv-GFP binding, at 10 µM, stronger effect = lower value
# [18] = Nile Red efflux blockade in pump-expressing yeast – validation compound set, multiplex, phenotypic, pilot screen (AID 588506;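 active = efflux inhibition above 0.42, the validation set average plus 4 SD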;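 also: Nile Red retained in cells so higher fluorescence means more efflux inhibition; 0 = negative control wells and 1 = enniatin B 25 µM full block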); details: S. cerevisiae pump-expressing triplex, Nile Red efflux flow cytometry; at 10 µM; stronger effect = higher value; the pumps come from Candida albicans
# [19] = target: ATP-binding cassette sub-family B member 6 (Homo sapiens) (UniProt Q9NP58); test: blockers of ABCB6-driven porphyrin uptake – K562-ABCB6 cells, flow cytometry, validation set, pilot screen (AID 588550;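 active = inhibition above the screen-wide mean plus 3 SD, about 51%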;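 also: 0% = DMSO wells and 100% = benzethonium chloride 70 µM positive control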); details: K562-ABCB6 porphyrin accumulation, 1 h, at 10 µM, stronger effect = higher value
# [20] = AML differentiation inducers, ER-HoxA9 marrow cells – cell-based, GFP/MAC1 double positive, flow cytometry, validation set, primary screen (AID 588685;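 active = differentiation response of at least 50%, scaled between solvent and reference control, from cells with both markers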;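 also: compound exposure lasts four days before antibody staining and flow analysis; 0% = DMSO wells and 100% = 5 µM fulvestrant positive control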); details: stronger effect = higher value, normalized: vehicle 0, fulvestrant 100
# [21] = measured here: daughter cell gate
# [22] = measured here: mother cell gate
# [23] = measured here: daughter cell gate response
# [24] = measured here: mother cell gate response
# Chain of Integrin beta-1 (Homo sapiens) + Integrin alpha-4 (Homo sapiens) (P05556 whole entry, looked up): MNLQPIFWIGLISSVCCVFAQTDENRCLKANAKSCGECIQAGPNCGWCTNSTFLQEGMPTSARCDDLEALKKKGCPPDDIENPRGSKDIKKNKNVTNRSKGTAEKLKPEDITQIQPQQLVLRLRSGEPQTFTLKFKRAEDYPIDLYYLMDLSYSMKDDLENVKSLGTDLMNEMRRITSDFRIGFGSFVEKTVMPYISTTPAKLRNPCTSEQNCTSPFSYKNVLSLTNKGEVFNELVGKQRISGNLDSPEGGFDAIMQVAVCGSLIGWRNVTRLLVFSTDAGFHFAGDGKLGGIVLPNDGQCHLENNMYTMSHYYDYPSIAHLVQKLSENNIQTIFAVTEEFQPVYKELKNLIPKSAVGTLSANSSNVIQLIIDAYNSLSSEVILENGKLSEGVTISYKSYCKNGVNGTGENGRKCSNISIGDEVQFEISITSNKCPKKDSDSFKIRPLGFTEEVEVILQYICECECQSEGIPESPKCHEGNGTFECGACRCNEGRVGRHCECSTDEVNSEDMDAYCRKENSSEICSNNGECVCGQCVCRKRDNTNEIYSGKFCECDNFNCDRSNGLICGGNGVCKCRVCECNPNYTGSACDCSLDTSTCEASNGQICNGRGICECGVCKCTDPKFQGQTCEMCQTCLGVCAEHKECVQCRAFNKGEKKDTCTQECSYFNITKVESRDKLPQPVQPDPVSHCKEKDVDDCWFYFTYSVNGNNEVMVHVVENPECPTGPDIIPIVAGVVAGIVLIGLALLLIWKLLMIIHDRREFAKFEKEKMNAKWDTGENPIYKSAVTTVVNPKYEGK
# Chain of Integrin beta-1 (Homo sapiens) + Integrin alpha-4 (Homo sapiens) (P13612 whole entry, looked up): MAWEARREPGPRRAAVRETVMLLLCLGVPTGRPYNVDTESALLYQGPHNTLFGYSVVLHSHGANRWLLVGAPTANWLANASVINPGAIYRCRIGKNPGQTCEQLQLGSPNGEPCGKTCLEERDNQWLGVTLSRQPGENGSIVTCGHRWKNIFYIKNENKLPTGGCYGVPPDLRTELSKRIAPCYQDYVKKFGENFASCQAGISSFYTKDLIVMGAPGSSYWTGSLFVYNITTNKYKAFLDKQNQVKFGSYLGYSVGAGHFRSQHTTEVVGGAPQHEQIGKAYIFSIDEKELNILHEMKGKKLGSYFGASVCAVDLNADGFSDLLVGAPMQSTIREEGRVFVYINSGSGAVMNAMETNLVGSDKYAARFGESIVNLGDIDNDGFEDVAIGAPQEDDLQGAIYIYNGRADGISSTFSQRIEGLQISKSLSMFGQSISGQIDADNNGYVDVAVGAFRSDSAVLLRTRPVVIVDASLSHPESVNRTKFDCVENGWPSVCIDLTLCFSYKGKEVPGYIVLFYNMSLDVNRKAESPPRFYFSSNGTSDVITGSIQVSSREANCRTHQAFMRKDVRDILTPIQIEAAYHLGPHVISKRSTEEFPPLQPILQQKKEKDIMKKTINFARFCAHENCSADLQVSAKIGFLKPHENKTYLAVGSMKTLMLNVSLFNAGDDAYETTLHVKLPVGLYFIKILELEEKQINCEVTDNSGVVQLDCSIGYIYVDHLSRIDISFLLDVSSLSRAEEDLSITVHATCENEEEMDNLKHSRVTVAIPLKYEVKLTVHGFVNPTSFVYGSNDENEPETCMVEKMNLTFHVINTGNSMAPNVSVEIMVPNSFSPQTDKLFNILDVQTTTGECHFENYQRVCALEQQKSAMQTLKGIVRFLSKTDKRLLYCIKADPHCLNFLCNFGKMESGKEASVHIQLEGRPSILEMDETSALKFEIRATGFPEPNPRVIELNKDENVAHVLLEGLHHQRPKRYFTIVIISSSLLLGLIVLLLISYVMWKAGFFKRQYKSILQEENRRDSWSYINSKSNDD
# Chain of ATP-binding cassette sub-family B member 6 (Homo sapiens) (Q9NP58 whole entry, looked up): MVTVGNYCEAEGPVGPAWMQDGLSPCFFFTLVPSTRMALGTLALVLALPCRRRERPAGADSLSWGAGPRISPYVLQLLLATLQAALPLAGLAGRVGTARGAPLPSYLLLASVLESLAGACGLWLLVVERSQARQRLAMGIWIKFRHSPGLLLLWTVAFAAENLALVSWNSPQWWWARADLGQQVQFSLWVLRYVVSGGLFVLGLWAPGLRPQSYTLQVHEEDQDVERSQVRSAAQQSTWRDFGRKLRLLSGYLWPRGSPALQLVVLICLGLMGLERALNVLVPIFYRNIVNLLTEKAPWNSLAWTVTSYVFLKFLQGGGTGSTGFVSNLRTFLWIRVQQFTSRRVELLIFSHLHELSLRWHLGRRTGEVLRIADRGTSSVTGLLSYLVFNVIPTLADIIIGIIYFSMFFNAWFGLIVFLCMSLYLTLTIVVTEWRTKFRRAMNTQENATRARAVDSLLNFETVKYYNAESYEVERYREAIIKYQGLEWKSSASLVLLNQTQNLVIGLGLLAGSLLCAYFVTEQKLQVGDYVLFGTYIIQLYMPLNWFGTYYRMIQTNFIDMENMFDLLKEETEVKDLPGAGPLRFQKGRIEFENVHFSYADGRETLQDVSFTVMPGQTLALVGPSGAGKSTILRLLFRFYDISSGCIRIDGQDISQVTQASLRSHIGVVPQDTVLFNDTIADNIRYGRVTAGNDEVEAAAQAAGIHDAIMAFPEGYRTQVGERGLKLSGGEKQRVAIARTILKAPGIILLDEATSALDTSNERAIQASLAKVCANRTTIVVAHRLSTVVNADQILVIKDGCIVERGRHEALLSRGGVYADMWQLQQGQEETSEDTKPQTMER
# Chain of Beta-2 adrenergic receptor (Homo sapiens) (P07550 whole entry, looked up): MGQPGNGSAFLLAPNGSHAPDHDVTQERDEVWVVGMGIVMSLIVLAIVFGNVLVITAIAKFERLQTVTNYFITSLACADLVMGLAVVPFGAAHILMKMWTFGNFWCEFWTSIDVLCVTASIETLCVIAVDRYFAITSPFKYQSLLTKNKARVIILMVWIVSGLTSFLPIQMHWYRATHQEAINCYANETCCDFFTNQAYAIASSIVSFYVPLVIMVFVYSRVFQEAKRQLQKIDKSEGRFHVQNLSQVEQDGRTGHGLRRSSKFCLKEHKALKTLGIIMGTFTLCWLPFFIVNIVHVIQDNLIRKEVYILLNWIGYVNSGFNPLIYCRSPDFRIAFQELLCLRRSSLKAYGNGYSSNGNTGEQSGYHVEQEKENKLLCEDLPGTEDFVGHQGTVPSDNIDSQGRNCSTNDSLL
# Chain of AP-2 complex subunit beta (Homo sapiens) (P63010 whole entry, looked up, the tested form may be a part, one chain of several): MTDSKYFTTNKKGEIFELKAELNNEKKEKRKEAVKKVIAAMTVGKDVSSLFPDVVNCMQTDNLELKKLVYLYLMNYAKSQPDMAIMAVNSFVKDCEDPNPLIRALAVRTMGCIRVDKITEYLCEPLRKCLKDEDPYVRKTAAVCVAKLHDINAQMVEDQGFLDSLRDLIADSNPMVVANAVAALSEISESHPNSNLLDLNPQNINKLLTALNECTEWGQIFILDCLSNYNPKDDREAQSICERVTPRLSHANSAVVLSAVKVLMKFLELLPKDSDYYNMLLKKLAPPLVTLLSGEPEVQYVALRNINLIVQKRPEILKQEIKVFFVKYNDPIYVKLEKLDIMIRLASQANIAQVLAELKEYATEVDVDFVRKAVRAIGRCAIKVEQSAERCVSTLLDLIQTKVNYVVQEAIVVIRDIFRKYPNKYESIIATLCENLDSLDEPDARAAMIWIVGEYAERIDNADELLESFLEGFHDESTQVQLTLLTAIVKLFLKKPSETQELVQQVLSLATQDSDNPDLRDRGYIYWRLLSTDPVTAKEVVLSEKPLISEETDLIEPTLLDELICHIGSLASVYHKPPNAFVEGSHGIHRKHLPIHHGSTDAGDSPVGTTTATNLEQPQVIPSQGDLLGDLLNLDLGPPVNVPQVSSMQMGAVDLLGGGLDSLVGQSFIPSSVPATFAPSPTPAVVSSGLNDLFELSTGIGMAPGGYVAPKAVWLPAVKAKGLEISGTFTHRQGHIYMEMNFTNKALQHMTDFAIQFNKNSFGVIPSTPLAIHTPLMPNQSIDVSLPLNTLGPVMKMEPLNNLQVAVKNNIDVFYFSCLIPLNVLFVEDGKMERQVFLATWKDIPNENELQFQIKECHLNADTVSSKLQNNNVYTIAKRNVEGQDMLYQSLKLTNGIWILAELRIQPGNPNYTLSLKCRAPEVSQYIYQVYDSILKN
# Chain of Beta-adrenergic receptor kinase 1 (Homo sapiens) (P25098 whole entry, looked up): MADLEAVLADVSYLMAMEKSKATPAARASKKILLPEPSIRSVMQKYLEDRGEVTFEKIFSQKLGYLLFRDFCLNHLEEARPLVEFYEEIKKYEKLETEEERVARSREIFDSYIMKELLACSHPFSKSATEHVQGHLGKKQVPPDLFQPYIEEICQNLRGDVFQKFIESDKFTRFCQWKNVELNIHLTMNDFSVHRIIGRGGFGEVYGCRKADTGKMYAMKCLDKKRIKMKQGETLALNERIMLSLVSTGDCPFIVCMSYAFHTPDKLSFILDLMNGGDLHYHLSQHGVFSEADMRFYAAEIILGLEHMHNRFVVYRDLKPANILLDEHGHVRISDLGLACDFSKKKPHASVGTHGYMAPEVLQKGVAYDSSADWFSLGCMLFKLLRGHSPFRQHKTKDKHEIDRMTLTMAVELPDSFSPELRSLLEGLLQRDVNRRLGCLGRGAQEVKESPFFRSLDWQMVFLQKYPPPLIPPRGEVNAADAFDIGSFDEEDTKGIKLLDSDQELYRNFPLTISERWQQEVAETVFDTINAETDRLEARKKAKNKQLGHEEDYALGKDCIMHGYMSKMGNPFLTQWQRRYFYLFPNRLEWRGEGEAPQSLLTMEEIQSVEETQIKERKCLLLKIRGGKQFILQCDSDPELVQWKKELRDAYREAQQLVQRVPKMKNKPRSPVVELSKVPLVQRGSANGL
compound,measurement,setting,value
COc1ccc(-c2noc(-c3ccccc3-c3ccccc3)n2)cc1,percent of DMSO control GFP,[1],91.1% (inactive)
same,GFP response vs DMSO,[2],142% (active)
same,percent response of DMSO control,[3],114% (inactive)
same,GFP response vs DMSO,[4],81.4% (inactive)
same,"GFP response, % of DMSO",[5],86.3% (inactive)
same,GFP response vs DMSO,[6],95.6% (inactive)
same,GFP response vs DMSO,[6]; [21],92.9%
same,GFP response vs DMSO,[6]; [22],96.8%
same,GFP response relative to DMSO,[7],95.7% (inactive)
same,GFP response relative to DMSO,[7]; [23],95.9%
same,GFP response relative to DMSO,[7]; [24],97.3%
same,GFP response vs DMSO,[8],107% (inactive)
same,"GFP response, % of DMSO",[9],97.3% (inactive)
same,"GFP response, % of DMSO",[9]; [21],97.4%
same,"GFP response, % of DMSO",[9]; [22],96.8%
same,double positive events,[10],56.5%
same,vesicle binding response,[10],138% (inactive)
same,inhibition,[11],-15.8% (inactive)
same,superoxide response (% of plate),[12],94.3% (inactive)
same,aptamer binding inhibition,[13],8% (inactive)
same,response,[14],3.77% (inactive)
same,inhibition,[15],19.4% (inactive)
same,response,[16],-3.56% (inactive)
same,binding (% of control),[17],100% (inactive)
same,efflux inhibition (fraction of control),[18],0.19 (inactive)
same,inhibition,[19],6% (inactive)
same,differentiation response,[20],-1.64% (inactive)
OC(CCN1CCCCC1)(c1ccccc1)c1ccccc1,percent of DMSO control GFP,[1],92.8% (inactive)
same,GFP response vs DMSO,[2],126% (inactive)
same,percent response of DMSO control,[3],128% (active)
same,GFP response vs DMSO,[4],86.9% (inactive)
same,"GFP response, % of DMSO",[5],91.9% (inactive)
same,GFP response vs DMSO,[6],100% (inactive)
same,GFP response vs DMSO,[6]; [21],99%
same,GFP response vs DMSO,[6]; [22],102%
same,GFP response relative to DMSO,[7],95% (inactive)
same,GFP response relative to DMSO,[7]; [23],97.2%
same,GFP response relative to DMSO,[7]; [24],95.2%
same,GFP response vs DMSO,[8],100% (inactive)
same,"GFP response, % of DMSO",[9],96.5% (inactive)
same,"GFP response, % of DMSO",[9]; [21],96.5%
same,"GFP response, % of DMSO",[9]; [22],85.8%
same,double positive events,[10],62.7%
same,vesicle binding response,[10],152% (inactive)
same,inhibition,[11],12.3% (inactive)
same,superoxide response (% of plate),[12],107% (inactive)
same,aptamer binding inhibition,[13],2% (inactive)
same,response,[14],1.89% (inactive)
same,inhibition,[15],2.98% (inactive)
same,response,[16],5.35% (inactive)
same,binding (% of control),[17],103% (inactive)
same,efflux inhibition (fraction of control),[18],-0.24 (inactive)
same,inhibition,[19],8% (inactive)
same,differentiation response,[20],-4.91% (inactive)
CC(=O)[C@H]1CC[C@H]2[C@@H]3CCC4=CC(=O)CC[C@]4(C)[C@H]3[C@H](O)C[C@]12C,percent of DMSO control GFP,[1],93% (inactive)
same,GFP response vs DMSO,[2],147% (active)
same,percent response of DMSO control,[3],99.2% (inactive)
same,GFP response vs DMSO,[4],85.3% (inactive)
same,"GFP response, % of DMSO",[5],93.3% (inactive)
same,GFP response vs DMSO,[6],99.1% (inactive)
same,GFP response vs DMSO,[6]; [21],99.3%
same,GFP response vs DMSO,[6]; [22],99.7%
same,GFP response relative to DMSO,[7],100% (inactive)
same,GFP response relative to DMSO,[7]; [23],102%
same,GFP response relative to DMSO,[7]; [24],98.5%
same,GFP response vs DMSO,[8],97.5% (inactive)
same,"GFP response, % of DMSO",[9],101% (inactive)
same,"GFP response, % of DMSO",[9]; [21],102%
same,"GFP response, % of DMSO",[9]; [22],99.1%
same,double positive events,[10],57.7%
same,vesicle binding response,[10],64.9% (inactive)
same,inhibition,[11],-20.7% (inactive)
same,superoxide response (% of plate),[12],109% (inactive)
same,aptamer binding inhibition,[13],3% (inactive)
same,response,[14],0.15% (inactive)
same,inhibition,[15],16.3% (inactive)
same,response,[16],-2.3% (inactive)
same,binding (% of control),[17],97.4% (inactive)
same,efflux inhibition (fraction of control),[18],0.12 (inactive)
same,inhibition,[19],2% (inactive)
same,differentiation response,[20],4.09% (inactive)
